Laboratory results from the antibiotic and cytotoxicity screens of Wong et al. (2023).
Screen size: about 39,000 compounds; about 1,500 (3.8%) were called active. The sample holds actives, similar compounds and a random draw of the others, so the mix is not that of the screen.

System: HSkMC (human skeletal muscle cells)
Assay: cytotoxicity call (relative viability < 0.9)
Settings: 10 µM

Row | Compound | cytotoxicity call
1 | C[C@H]1CN([C@@H](C)CO)C(=O)c2c(c3ccccc3n2C)-c2ccccc2CO[C@H]1CN(C)C(=O)Nc1ccc(-c2ccccc2)cc1 | inactive
2 | C[C@@H]1CCCCO[C@H](CN(C)C(=O)Nc2cccc3ccccc23)[C@H](C)CN([C@H](C)CO)C(=O)c2cc(NC(=O)C3CCCCC3)ccc2O1 | inactive
3 | C[C@@H]1CN([C@H](C)CO)C(=O)c2cc(NC(=O)Nc3ccc(C(F)(F)F)cc3)ccc2O[C@H]1CN(C)Cc1ccc(-c2ccccc2)cc1 | active
4 | C[C@@H]1CN([C@H](C)CO)C(=O)CCCn2cc(nn2)CO[C@@H]1CN(C)S(=O)(=O)c1ccc2ccccc2c1 | inactive
5 | C[C@@H]1CCCCO[C@@H](CN(C)C(=O)Nc2ccc(C(F)(F)F)cc2)[C@@H](C)CN([C@H](C)CO)C(=O)c2cc(NC(=O)CCCCCC(=O)Nc3ccccc3N)ccc2O1 | inactive
6 | CC(C)(C)[S@](=O)N1Cc2cc(C(=O)N[C@H]3CCN(Cc4ccccc4)C3)nc(-c3cccc(-c4cccnc4)c3)c2[C@@H]1CCO | inactive
7 | C[C@@H]1CN([C@@H](C)CO)C(=O)Cc2cc(NC(=O)Cc3ccccc3)ccc2O[C@@H]1CN(C)Cc1ccc(Cl)c(Cl)c1 | active
8 | Cc1ccc(S(=O)(=O)Nc2ccc3c(c2)C(=O)N([C@H](C)CO)C[C@H](C)[C@H](CN(C)C(=O)Nc2ccc(F)cc2)OCCCC[C@H](C)O3)cc1 | inactive
9 | C=CC(=O)N[C@H]1CCCN(CC)C1 | inactive
10 | COc1cccc(S(=O)(=O)N(C)C[C@H]2OCc3cn(nn3)CCCC(=O)N([C@H](C)CO)C[C@H]2C)c1 | inactive
11 | Cc1noc(C)c1S(=O)(=O)Nc1cccc2c1O[C@H](CN(C)CC1CC1)[C@H](C)CN([C@H](C)CO)C2=O | inactive
12 | c1cc(CCN2CCNCC2)ccn1 | inactive
13 | C[C@H](CO)N1C[C@H](C)[C@H](CN(C)Cc2ccc(Oc3ccccc3)cc2)Oc2ccc(NC(=O)Nc3ccccc3)cc2CC1=O | inactive
14 | CNc1nc(OCC#N)nc(N2CCCCC2)n1 | inactive
15 | CCN(CC)[C@H]1CCS(=O)(=O)C1 | inactive
16 | CN1C(=O)c2cc(NC(=O)c3cnccn3)ccc2OC[C@H]2O[C@@H](CC(=O)N[C@@H]3CCN(Cc4ccccc4)C3)CC[C@@H]21 | inactive
17 | COc1ccc2c3c(n(c2c1)C)[C@@H](CO)N(C[C@]13CCN(CC1)C(=O)c1ccccc1F)C(=O)Nc1ccc(cc1)F | inactive
18 | C[C@H]1CN([C@@H](C)CO)C(=O)Cc2cc(NS(=O)(=O)c3ccc(Cl)cc3)ccc2O[C@@H]1CN(C)Cc1ccc(C(F)(F)F)cc1 | active
19 | COc1ccc(S(=O)(=O)N(C)C[C@H]2OCCCC[C@H](C)Oc3ccc(NC(=O)c4ccccc4)cc3C(=O)N([C@@H](C)CO)C[C@H]2C)cc1 | inactive
20 | O=C(N[C@H]1CCN(C(=O)c2cc(C(F)(F)F)cc(C(F)(F)F)c2)[C@H](Cc2ccc(Cl)cc2)C1)c1ccnc2ccccc12 | active
